# Measurements: the supplement of paper PMC6555819
# Legend:
# Assay in all cases: PBM binding z-score (relative to random genomic background probes); higher = stronger binding; sequences stand for … in GC…GCGATTGACAGCGTAGAATGAAGG
# [1] = system: RARb homodimer (NR concentration 270 nM)
# Procedure, shortened: (§1)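 Binding z-scores were set against random background probes. The data came from custom Agilent 4×180K protein-binding microarrays carrying double-stranded probes with 34-nt variable regions, incubated 1 h with ligand-free nuclear receptor dimers. Partner-specific antibodies detected binding, and scanned fluorescence was regression-normalized.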
# [2] = system: RARg:RXRa (NR concentration 270 nM, RXRa partner concentration 90 nM)
# Procedure, shortened: as §1
# [3] = system: RARg homodimer (NR concentration 270 nM)
# Procedure, shortened: as §1
# [4] = system: RXRa DBDmut IVT, anti-RXR (DBD mutation: RXRa K156A/R161A, NR concentration 90 nM)
# Procedure, shortened: as §1
# [5] = system: RXRa homodimer (NR concentration 180 nM)
# Procedure, shortened: as §1
# [6] = system: THRa:RXRa (NR concentration 90 nM, RXRa partner concentration 90 nM)
# Procedure, shortened: as §1
# [7] = system: THRa homodimer (NR concentration 90 nM)
# Procedure, shortened: as §1
# [8] = system: VDR:RXRa (NR concentration 270 nM, RXRa partner concentration 90 nM)
# Procedure, shortened: as §1
# [9] = system: VDR homodimer (NR concentration 270 nM)
# Procedure, shortened: as §1
Sequence,PBM binding z-score [1],PBM binding z-score [2],PBM binding z-score [3],PBM binding z-score [4],PBM binding z-score [5],PBM binding z-score [6],PBM binding z-score [7],PBM binding z-score [8],PBM binding z-score [9]
GATACAGGGTCCGCTAGAGGCCAGAGTATGGAAA,0.0694,0.628,0.211,-0.114,-0.246,0.0317,-1.09,-0.544,-0.148
TCTAGAAGGCCAGAGGGTCACTCAAGAGGTACGG,3.16,3.17,2.72,0.844,3.03,1.75,-0.0793,2.05,0.435
TCTTATAGATCAACAGGAGGTTAAGAAAGATCGA,0.606,1.45,0.65,1.06,1.47,1.05,-0.19,1.01,-0.0267
ATACGAAGGTGATCGTGAGGTCGTTGATACTAAC,1.55,2.15,0.985,0.65,1.6,3.28,1.94,3.09,2.48
CCGAGTAGTTTATGGGGCATTCAGGCAACGGTGA,0.512,-0.0698,0.182,0.904,-0.158,0.238,0.0882,-0.229,0.37
CGTCAAATTTCAAGGTAACGTAACAGAAAGCAGC,-0.107,0.0405,0.398,-0.0368,0.32,2.11,1.27,0.0191,-0.239
AGAACGAGGACAATGAGTTGATAGCACGGGTGGC,0.202,0.444,1.06,1.31,0.454,2.19,1.15,1.75,2.33
CCACGGAGGACAGAAGGTCAGAGCTGTCCGCTTT,3.73,3.62,3.48,0.42,2.22,2.44,0.0793,0.979,0.236
CCTTACGGGTCACTGACAGGTTAGAGCATTTGGA,3.12,5.7,4.77,1.55,5.51,2.68,0.0773,3.33,0.83
TAGCCTAGGTCATGCGGGCCACTATAGTGTCGGC,2.97,4.13,4.41,0.662,3.23,3.15,0.932,3.58,1.08
CCTGCTAGGTCAATGGTCAGCTGAAGCAGCTCGC,3.18,3.7,4.37,1.85,2.2,2.36,0.335,0.785,0.0523
GTAACGAGGGCATTCGAGTTGATAGCATGGCGAT,0.944,1.34,1.45,2.91,0.914,3.18,-0.244,3.62,3.97
GCATATAGGTAATACAAGGTGAAAGGCCGATTGT,1.08,0.593,0.747,0.113,0.895,4.07,0.753,0.402,0.114
CCTAGGTGGTCAGGAGGTCACACACCGGATATGA,4.34,5.44,4.63,0.00245,5.16,3.45,2.2,3.76,2.85
CAGCCTAGGTCAGGGCGAGTATAGGAGGAACGTT,2.44,3.08,3.72,0.0681,1.76,2.03,0.0582,0.552,-0.499
CCAGACAGGTGAAAGGTAACCCAGTCTGGTACGC,0.747,1.35,0.881,-0.455,1.83,0.935,-0.0283,0.645,-0.223
GCTTGTAGATCAAGGTTAATAAAGACTAAGCTAA,0.0389,0.0476,0.168,-0.167,0.452,1,-0.489,-0.00898,-0.152
GCTTGTAGATCAAGGTTAAGAAGGACTAAGCTAA,0.182,0.382,0.268,-0.0285,0.716,1.18,-0.165,0.438,-0.0273
CCTCGGAGGACAACAGGAGGTCAGAGCAGCCAGA,3.68,3.56,3.45,-0.0172,2.05,2.86,1.04,1.94,1.14
GCGACTGGGGTATCAGCAGGTTACCATAACTTAA,0.852,0.223,-0.199,-0.351,0.229,1.82,-0.0503,-0.202,-0.333
TCTCGGAGGACACGAACGGTCAGAGCTCGACATC,1.89,1.02,2.34,0.557,0.138,1.44,0.357,0.073,-0.389
ATCGAAATGTCGAGGTGAGTATAGAGAAAGGGAA,-0.158,0.381,0.595,-0.737,0.198,1.24,0.217,-0.253,-0.583
CCGACAGGGGCAAAGGTTACCATACTCAGTACGA,2.32,3.95,2.17,1.26,5.03,2.17,-0.142,2.6,0.724
CCAAGCAGGCCAGGGTCACTCAAGCATTTCGCTT,2.75,3.16,2.36,0.375,3.22,3,1.15,2.55,1.51
TTACCAAGGTGAGAGGTCGTTGATGCACGCCTTG,1.97,2.58,1.3,0.404,3.24,2.6,1.11,2.25,1.66
GCTCGGAGGATAAGGTCAGAGCTTTGTCCGTAGA,3.31,2.92,3.06,0.342,2.71,3.33,2.82,1.15,0.184

Sequence,PBM binding z-score [1],PBM binding z-score [2],PBM binding z-score [3],PBM binding z-score [4],PBM binding z-score [5],PBM binding z-score [6],PBM binding z-score [7],PBM binding z-score [8],PBM binding z-score [9]
TCTAGTTGGACAAAGGTCACACACTCGAAATGCG,5.06,6.62,5.93,1.75,7.13,4.12,1.8,5.09,2.24
TCGAGTAGGTTAGGGGCATTCTGAATGGCGTCGA,0.656,0.0827,0.00279,0.628,0.386,0.627,-0.0336,0.242,0.572
TCTTGTAGATCATCAGGAGGTTAAGAAAGATCGA,0.484,0.857,0.389,0.372,1.01,0.897,-0.482,,-0.126
CCTACTGGGCCATTCAGGGGTCATTGATCATATG,3.95,4.69,3,0.56,5.5,3.31,0.962,4.82,4.05
ACTAGCAGGCCAATTTTGGGTCACTCAAACAAAG,2.11,1.59,1.25,-0.264,0.898,2.34,1.24,0.456,-0.032
ACAATGAGGTTAAGATCAGGGAAACAGAATACAT,0.906,2.33,1.7,1.33,2.53,2.51,0.954,1.3,0.941
CCTAGCAGGCCAATCTGGGTGACTCAAGGCTTGA,-0.195,-0.294,-0.326,-0.391,-0.592,2.16,-0.548,-0.769,-0.648
CCTCCAAGGTCAGAGAGGTCAGTGAATGCCGAGT,5.51,6.2,6.87,3.18,5.37,4.36,2.59,7.22,4.62
TCTAGTTAGTCAAAGGTCACACACTCGAAATGCG,4.84,6.12,5.68,2.03,7.09,3.97,1.9,4.97,2.57
CCTGCTAGGTCATGGTCAGCTACTCTACAGTATG,3.28,3.94,4.84,1.7,2.51,2.76,1.42,1.46,0.186
TCTTGTAGTTCAAGCAGGTTAAGAAAGCCTGAGT,1.48,1.44,1.65,2.37,1.47,1.63,-0.0988,3.32,2.02
GCGACTGGGGCATCAGCAGGTTAACATAACTTAA,1.03,1.09,0.785,-0.118,0.5,1.04,-0.291,0.126,-0.312
CGTCCAAGGTTAGCAGGTCAGTGAAAGCGACGTG,3.14,2.7,2.6,0.446,2.04,2.07,0.653,1,0.443
GCGACTGGGGCAAAGCAGGTTACCGTAAGGTTGG,1.14,0.477,0.183,-0.47,0.234,3.15,-0.142,-0.0193,-0.434
GTACCAAGCTGAATAGGTCGTTGATGAGTAGGCG,0.0267,-0.0216,0.164,-0.0938,0.371,-0.0665,-0.873,,-0.43
GGAACGAGGGCACAGTTGATAGCATCTGTCGACG,0.918,1.28,1.61,1.69,0.922,1.08,-0.317,0.453,0.774
CCTTACGGGTGACTGACAGGTTATAGCATTTGGA,0.601,1.07,0.559,0.115,0.941,0.72,-0.154,0.132,-0.209
ATACCAAGGTGATCGTGAGGTCGTTCATACTAAC,1.73,2.21,0.992,0.992,1.58,3.38,2.71,3.58,3.68
TCTTGCAGGCCAGAGGGTCACTCAAGAGGTACGG,2.73,2.73,2.38,0.074,2.37,1.79,-0.22,1.7,0.546
CGAACTAGGTCCTCCAGGACAGTGAATACATTGA,-0.151,0.0122,0.149,0.211,0.00298,1.41,0.816,-0.247,-0.221
TAGCCTAGGTCATGGTCCAGTATACCACGCGAAC,3.04,3.96,4.28,0.681,3.51,3.39,1.75,2.14,0.777
CGTCCATGGTCAAGGTCAGTGAAAGAGACTCGAA,3.21,3.15,3.78,0.79,2.4,2.84,1.79,1.51,1.02
CCGACTGAGGCAGAAAGGTTACCATACCATCCGG,2.04,1.26,0.925,-0.0333,1.87,1.06,-0.0968,0.732,-0.0311
TATACAGGGTCAACGGCCAGAGTACGAATGTCGA,3.43,5.83,5.47,2.75,6.28,3.46,1.05,4.6,2.95
CGTCCAAGGTCAGCAGGTCAGTGTAAGCGACGTG,5.08,6.34,6.61,2.55,4.93,4.01,2.46,4.14,2.01
GCAGGCAGGTGAAACGCAGGTAACTCAGGGTGGC,-0.0937,0.946,0.484,-0.721,0.329,1.58,-0.371,0.85,-0.723
